Experimental data taken from paper PMC5540273 (PLoS ONE, 2017).

Experiments:
Conditions in all cases: concentration: 1 μM, replicates: in singlicate; n = 1
HIPK2 = system: HIPK2
HIPK3 = system: HIPK3
HIPK4 = system: HIPK4
HPK1 = system: HPK1
HUNK = system: HUNK
ICK = system: ICK
IGF1R = system: IGF1R
IKK-alpha = system: T1, IKK-alpha
T1 construct: gene CHUK

IKK-beta = system: T2, IKK-beta
T2 construct: gene IKBKB

IKK-epsilon = system: T3, IKK-epsilon
T3 construct: gene IKBKE
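Also: KINOMEscan kinase panel screen.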

SMILES | %Inh (HIPK2) [%] | %Inh (HIPK3) [%] | %Inh (HIPK4) [%] | %Inh (HPK1) [%] | %Inh (HUNK) [%] | %Inh (ICK) [%] | %Inh (IGF1R) [%] | %Inh (IKK-alpha) [%] | %Inh (IKK-beta) [%] | %Inh (IKK-epsilon) [%]
CCC(CC)(CC)n1cnc2c(N)ncnc21 [SKF-97620] | 10 | 19 | 8 | 0 | 34 | 32 | 0 | 30 | 8 | 0
FC(F)(F)c1cc(Nc2nccc(-c3c(-c4ccc(Cl)cc4)nn4ncccc34)n2)ccc1Cl [GW829351] | 0 | 0 | 0 | 0 | 67 | 0 | 0 | 0 | 0 | 0
CCc1nc(-c2cccc(N(C)S(=O)(=O)c3ccccc3)c2)c(-c2ccnc(Nc3ccc(N4CCN(C(C)=O)CC4)nc3)n2)s1 [GSK1645895] | 0 | 17 | 0 | 35 | 0 | 13 | 0 | 0 | 1 | 39
Nc1nc(-c2ccc3c(N)n[nH]c3c2)cc(N2CCC[C@@H](C(=O)Nc3ccccc3)C2)n1.O=C(O)C(F)(F)F.O=C(O)C(F)(F)F [GSK2288359] | 0 | 6 | 1 | 32 | 0 | 12 | 100 | 0 | 0 | 29
O=C(NCCCN1CCCC1=O)c1cnc(NCc2cc(Cl)ccc2Cl)nc1NC1CCNCC1 | 0 | 0 | 13 | 20 | 0 | 0 | 0 | 0 | 0 | 0
c1ccc(-c2ccc3c(-c4ccnc(Nc5ccc6c(c5)OCCO6)n4)cnn3n2)cc1 [GW818941] | 0 | 0 | 21 | 47 | 0 | 8 | 9 | 21 | 14 | 6
CSc1nn2c(=O)cc(N3CCOCC3)nc2n1Cc1cccc(Cl)c1Cl [GSK2347225] | 0 | 17 | 2 | 25 | 25 | 0 | 0 | 0 | 0 | 28
Fc1ccc(-c2ncn(CCCNCc3ccccc3)c2-c2ccncc2)cc1 | 23 | 45 | 0 | 8 | 7 | 12 | 4 | 0 | 9 | 10
C[C@@H]1CCN(C(=O)CO)C[C@@H]1N(C)c1ncnc2[nH]ccc12 | 0 | 0 | 0 | 0 | 0 | 0 | 0 | 0 | 0 | 0
COc1cc2ncnc(Nc3ccc(OCc4ccccc4Br)c(Cl)c3)c2cc1OC.Cl [GI261590] | 0 | 0 | 0 | 33 | 11 | 0 | 0 | 32 | 16 | 18
O=c1cc(N2CCOCC2)nc2n(Cc3cccc(Cl)c3)ccn12 [GSK2296823] | 0 | 18 | 0 | 37 | 0 | 19 | 1 | 3 | 17 | 35
FC(F)(F)c1ccc(-c2nn3ncccc3c2-c2ccnc(Nc3cccc(C(F)(F)F)c3)n2)cc1 [GW828205] | 0 | 0 | 11 | 0 | 32 | 0 | 3 | 0 | 0 | 0
Cc1ccc(O)cc1Nc1cc(C(F)(F)F)nc2ccc(-c3ccncc3)cc12 [GW630823] | 0 | 0 | 9 | 0 | 3 | 0 | 5 | 0 | 0 | 0
Nc1nc(-c2ccccn2)c(-c2ccnc3ccccc23)s1 [GW548057] | 5 | 15 | 0 | 20 | 8 | 7 | 9 | 8 | 0 | 22
O=C(CCO)NCCn1ccc2ncnc(Nc3ccc(Oc4cccc(C(F)(F)F)c4)c(Cl)c3)c21 | 0 | 0 | 0 | 7 | 0 | 0 | 0 | 0 | 0 | 0
Cl.Cn1ccc(-c2cccc(Nc3ccnc4cc(-c5nccs5)ccc34)c2)n1 [GW525701] | 0 | 0 | 0 | 34 | 22 | 11 | 21 | 30 | 11 | 31
